Results filed as inconclusive are left out. Active and inactive are the calls of the source. Calls follow the shape of the dose curve; as a rule, active = well fitted cell-killing curve with a large enough effect in the repeat runs; inconclusive = weak or mixed curves, or effect the other way; inactive = no such curve, though single readings can be large or run the other way.
assay: qHTS assay to identify small molecule agonists of the estrogen receptor alpha (ER-alpha) signaling pathway in the presence of an antagonist - cell viability counter screen (AID 1259386); settings: VM7Luc4E2 viability, CellTiter-Fluor fluorescence, 22 h; series mostly up to 92.4 µM; activity change, negative = cytotoxicity: at the top concentration;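 also: cells exposed to compounds for 22 h at 37 °C before the viability read; nearly all actives have a fitted effect of over 30% in size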
From the text: National Center for Advancing Translational Sciences [NCATS]
NIH Chemical Genomics Center [NCGC]
U.S. Environmental Protection Agency [EPA]
National Institutes of Environmental Health Sciences [NIEHS]
National Toxicology Program [NTP]
U.S. Food and Drug Administration [FDA]
Estrogen receptor (ER), a member of nuclear hormone receptor plays an important role in development, metabolic homeostasis and reproduction. Two subtypes of ER, ER-alpha and ER-beta, have similar expression patterns with some uniqueness in both types. Endocrine disrupting chemicals (EDCs) and their interactions with steroid hormone receptors like ER causes disruption of normal endocrine function. Therefore, it is important to understand the effect of environmental chemicals in ER signaling pathway. For identifying ER agonists, VM7Luc4E2 cell line has been used in the current assay.
VM7Luc4E2 cell line (provided by Denison MS, University of California) endogenously expresses full-length ER-alpha and is stably transfected with a plasmid containing four estrogen responsive elements (ERE) upstream of a luciferase reporter gene. This current screening for measuring luciferase reporter gene activity using VM7Luc4E2 cells against Tox21 10K library collection is a confirmation study on agonist mode screening in presence of ER-antagonist (ICI-182,780) at 10.0nM final concentration. The cytotoxicity of the compounds was tested in parallel by measuring the cell viability using CellTiter-Fluor assay system (Promega, Madison, WI) in the same wells.
Tox21 Assay Protocol Summary:
VM7Luc4E2 cells were cultured in phenol red free assay medium containing 10% charcoal stripped FBS for 5 days prior to the assay. The cells were dispensed at 4,000 cells in 4uL of assay medium per well into white wall/solid-bottom 1536-well plates (Corning Life Sciences, Corning, NY) using a Multidrop Combi (Thermo Fisher Scientific Inc., Waltham, MA) dispenser. After the assay plates were incubated at 37C and 5% CO2 for 24hr, 1uL of 10.0nM (final concentration) ICI-182,780 or assay buffer was added using two separate tips of Flying Reagent Dispenser (FRD, Aurora Discovery, San Diego, CA). Then 23nL of compounds dissolved in DMSO at 15 concentrations and positive controls or DMSO only was transferred to the assay plates by a Pintool station (Wako, San Diego, CA). The assay plates were incubated at 37C and 5% CO2 for 22hr. After 21hr incubation at 37C, 1uL/well CellTiter-Fluor reagent (Promega Corporation, Madison, WI) was added to each well using FRD and after 1hr incubation at 37C and 5% CO2, the fluorescence signal was measured on ViewLux plate reader (PerkinElmer, Shelton, CT).
% is scaled to controls: 0 for no effect and ±100 for the full control effect; potency is read from the fitted curve at half-maximal effect.

SMILES	activity change, negative = cytotoxicity	Potency
C[C@@H]1C[C@H]2[C@@H]3CCC4=CC(=O)C=C[C@]4(C)[C@@]3(F)[C@@H](O)C[C@]2(C)[C@H]1C(=O)CO	-3.25% [at 42.5 µM] (inactive)	–
CCCCCC=CCC=CCCCCCCCC(=O)OCC	2.61% [at 42.5 µM] (inactive)	–
CC1=CC(O)CC(C)(C)C1 (stereo not given)	2.91% (inactive)	–
Cc1occc1C(=O)Nc1ccc(C(=O)N2CCC(F)(F)/C(=C\C(=O)N3CCC(N4CCCCC4)CC3)c3ccccc32)cc1	-10.4% [at 42.5 µM] (inactive)	–
COc1cc2c(cc1OC)-c1cc(=Nc3c(C)cc(C)cc3C)n(C)c(=O)n1CC2	-5.78% [at 42.5 µM] (inactive)	–
O=C(N/N=C/c1ccc([N+](=O)[O-])o1)c1ccc(O)cc1	–	29.8 µM (active)
C=CC(C)(C)CC(=O)OC	-7.51% (inactive)	–
CC(C)C(=O)O	3.03% (inactive)	–
COCCOC(=O)C1=C(C)NC(C)=C(C(=O)OC/C=C/c2ccccc2)C1c1cccc([N+](=O)[O-])c1 (stereo not given)	-7.33% [at 42.5 µM] (inactive)	–
[O]=[Bi]	-3.93% [at 8.39 µM] (inactive)	–
Nc1ccc(C(=O)OCCCOC(=O)c2ccc(N)cc2)cc1	0.143% (inactive)	–
CCCCCCCCCCCC(=O)[O][Sn]([CH2]CCC)([CH2]CCC)[O]C(=O)CCCCCCCCCCC	4.07% [at 42.5 µM] (inactive)	–
CC(=O)OCC(=O)[C@@]12OC(C)(C)O[C@@H]1C[C@H]1[C@@H]3C[C@H](F)C4=CC(=O)C=C[C@]4(C)[C@@]3(F)[C@@H](O)C[C@@]12C	-0.803% [at 42.5 µM] (inactive)	–
C=CC(C)=CCC=C(C)C	-5.45% (inactive)	–
CO[C@H]1O[C@H](CO)[C@@H](O)[C@H](O)[C@H]1O	2.97% (inactive)	–
COc1cc2ncnc(Nc3ccc(F)c(Cl)c3)c2cc1OCCCN1CCOCC1	-6.59% [at 42.5 µM] (inactive)	–
C[C@@H]1C[C@H]2[C@@H]3CCC4=CC(=O)C=C[C@]4(C)[C@@]3(F)[C@@H](O)C[C@]2(C)[C@@]1(O)C(=O)CO	-2.11% (inactive)	–
CN(C(=O)C(Cl)Cl)c1ccc(OC(=O)c2ccco2)cc1	0.27% [at 42.5 µM] (inactive)	–
CC1=NN(c2ccc(C(=O)O)cc2)C(=O)C1	-4.02% (inactive)	–
CN1CCN(CCCN2c3ccccc3Sc3ccc(S(=O)(=O)N(C)C)cc32)CC1	-13.3% [at 42.5 µM] (inactive)	–

SMILES	activity change, negative = cytotoxicity	Potency
O=C(O)c1cccc(O)c1	0.802% (inactive)	–
COc1ccc(C(=O)c2cccc(O)c2)c(OC)c1	0.459% (inactive)	–
CCOC(=O)/C=C/C(=O)O	-3.04% (inactive)	–
CCCOc1ccc(S(=O)(=O)N2CCN(CC)CC2)cc1-c1nc2c(CC)n(Cc3ccccn3)nc2c(=O)[nH]1	-6.14% (inactive)	–
CN(C)CCOC1=Cc2ccccc2Sc2ccc(Cl)cc21	-1.57% [at 42.5 µM] (inactive)	–
CCc1c2c(nc3ccc(OC(=O)N4CCC(N5CCCCC5)CC4)cc13)-c1cc3c(c(=O)n1C2)COC(=O)[C@]3(O)CC	-0.228% [at 42.5 µM] (inactive)	–
C[Si](NC1CCCCC1)(NC1CCCCC1)NC1CCCCC1	-5.85% (inactive)	–
O=S(=O)(c1ccccc1)c1ccc(Cl)cc1	3.42% (inactive)	–
Fc1c(F)c(F)c(Br)c(F)c1F	1.45% (inactive)	–
CCNC(=O)N1CCN(CCCC(c2ccc(F)cc2)c2ccc(F)cc2)CC1	–	23.7 µM (active)
CCCCC(=O)O[C@]1(C(=O)CO)[C@@H](C)C[C@H]2[C@@H]3CCC4=CC(=O)C=C[C@]4(C)[C@@]3(F)[C@@H](O)C[C@@]21C	0.888% (inactive)	–
CCC(C)(C)C1CCC(O)CC1 (stereo not given)	-5.4% (inactive)	–
O=C(O)c1cccnc1C(=O)O	3.99% (inactive)	–
CCCCCCCCCCCC[N+](C)(C)CC(=O)[O-]	0.938% (inactive)	–
CCCCCCCCCOC(C)=O	-2.63% (inactive)	–
CC1CN(c2cc3c(cc2F)c(=O)c(C(=O)O)cn3-c2ccc(F)cc2F)CCN1 (stereo not given)	-5.19% [at 8.39 µM] (inactive)	–
O=[N+]([O-])c1cccc(S(=O)(=O)NCCNS(=O)(=O)c2cccc([N+](=O)[O-])c2)c1	3.38% [at 42.5 µM] (inactive)	–
CCOC(=N)CC(=O)OCC	-6.33% (inactive)	–
C[C@]12CCC(=O)C=C1C=C[C@@H]1[C@@H]2CC[C@@]2(C)[C@H]1CC[C@@]21CCC(=O)O1	3.83% [at 42.5 µM] (inactive)	–
OC(CCCN1CCCCC1)(c1ccccc1)c1ccccc1	-11.5% [at 42.5 µM] (inactive)	–

Reference: PubChem BioAssay (Tox21)
